USP10 block: inhibitors of human USP10 deubiquitinase; inhibition, % at 20 µM; purified USP10, Ub-rhodamine fluorescence, 60 min; 47,000 compounds, 1.1% hits
USP28 block: blocks human USP28 ubiquitin-rhodamine cleavage; AID 1645857; 47,000 compounds, 3% hits; Q96RU2; inhibition, % at 25 µM; purified USP28, Ub-rhodamine cleavage fluorescence, 30 min
Target sequence (Q96RU2 whole entry, looked up): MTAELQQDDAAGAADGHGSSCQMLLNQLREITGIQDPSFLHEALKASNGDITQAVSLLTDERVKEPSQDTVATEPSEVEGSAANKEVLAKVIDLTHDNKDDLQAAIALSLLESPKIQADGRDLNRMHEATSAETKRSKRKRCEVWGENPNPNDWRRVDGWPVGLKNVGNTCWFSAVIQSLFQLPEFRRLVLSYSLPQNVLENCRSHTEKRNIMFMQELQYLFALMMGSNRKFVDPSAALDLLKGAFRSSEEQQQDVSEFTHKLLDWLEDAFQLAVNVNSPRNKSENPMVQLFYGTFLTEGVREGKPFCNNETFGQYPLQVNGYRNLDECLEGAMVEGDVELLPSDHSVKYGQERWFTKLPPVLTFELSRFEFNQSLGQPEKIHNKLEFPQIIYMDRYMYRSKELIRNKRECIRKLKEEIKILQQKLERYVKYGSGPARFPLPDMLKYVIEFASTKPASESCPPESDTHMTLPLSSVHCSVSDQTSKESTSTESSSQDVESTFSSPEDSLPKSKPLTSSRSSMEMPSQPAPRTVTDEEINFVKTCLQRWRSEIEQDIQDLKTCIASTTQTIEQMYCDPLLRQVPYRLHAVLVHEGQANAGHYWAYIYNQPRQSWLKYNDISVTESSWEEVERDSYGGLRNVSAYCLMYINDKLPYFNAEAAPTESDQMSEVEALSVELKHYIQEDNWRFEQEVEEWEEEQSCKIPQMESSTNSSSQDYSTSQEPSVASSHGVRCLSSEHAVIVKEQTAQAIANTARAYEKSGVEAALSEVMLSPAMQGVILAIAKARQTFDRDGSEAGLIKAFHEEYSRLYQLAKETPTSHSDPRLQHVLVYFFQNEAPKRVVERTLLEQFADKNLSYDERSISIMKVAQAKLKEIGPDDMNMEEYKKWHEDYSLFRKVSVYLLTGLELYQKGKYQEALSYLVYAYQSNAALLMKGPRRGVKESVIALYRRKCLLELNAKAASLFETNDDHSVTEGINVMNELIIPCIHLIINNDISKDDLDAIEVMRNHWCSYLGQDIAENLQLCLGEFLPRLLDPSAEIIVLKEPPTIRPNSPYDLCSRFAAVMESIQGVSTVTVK
USP17 block: blocks human USP17 ubiquitin-rhodamine cleavage | A8MUK1 | purified USP17, Ub-rhodamine cleavage fluorescence, 3 h | inhibition, % at 50 µM | 47,000 compounds, 6.5% hits
USP8 inh: blocks human USP8 ubiquitin-rhodamine cleavage; P40818; purified USP8, Ub-rhodamine cleavage fluorescence, 30 min; inhibition, % at 20 µM; 47,000 compounds, 4.2% hits
USP30 block: blocks human USP30 ubiquitin-rhodamine cleavage | Q70CQ3 | purified USP30, Ub-rhodamine cleavage fluorescence | inhibition, % at 25 µM | 47,000 compounds, 5.3% hits | AID 1645860
Active calls of the source: *; i = inactive; . = not tested or not shown. The list is not random: actives were taken first. Their share in the collection is about 14%. Rule as the data show it: active = inhibition above about 30%; inactive = the rest.

SMILES | USP10 block | USP28 block | USP17 block | USP8 inh | USP30 block
O=C(Nc1ccccc1C(=O)O)c1ccc(CSCc2ccccc2)cc1 | 51* | 31* | 39* | -18 | -25
O=C(Oc1ccccc1Br)c1cc(-c2ccc3c(c2)OCCO3)on1 | -7 | 27 | 21 | 52* | 33*
COc1ccc(C(=O)N2CCN(Cc3cc(=O)c4ccccc4[nH]3)CC2)cc1 | -10 | -51 | -45 | -16 | -153
O=C(Nc1cccc(F)c1)c1ncoc1-c1ccco1 | 1 | 17 | 54* | 16 | -20
CC1CCCN(CCCNC(=O)c2ccc3c(c2)NC(=O)C2CCCN32)C1 (centres undefined) | -5 | -51 | -30 | 30 | -168
CC1(C)OC(=O)[C@@]2(C)N[C@]1(C)C[C@@H]2C(=O)Nc1ccc2c(c1)OCO2 | -4 | -12 | -5 | 2 | -15
O=C(c1cc(-c2ccc(Cl)cc2)n[nH]1)N1CCN(C(=O)c2ccco2)CC1 | 3 | 3 | 70* | -4 | 10
Cc1cc(NC(=O)CNc2ccccc2F)no1 | -1 | -12 | -15 | 1 | -35
Cc1cccc(OCC(=O)Nc2ccc3c(c2)NC(=O)CO3)c1 | 2 | 4 | 41* | 0 | 12
CCCN1CCN(c2ccc(C(=O)O)cc2NS(=O)(=O)c2ccccc2)CC1 | 0 | -8 | 0 | 74* | -13
O=C(Nc1cnc(N2CCCCC2)nc1)c1cc(F)ccc1F | -4 | 5 | -1 | -18 | -47
Cc1nc(-c2noc(-c3cccc(F)c3)n2)cn1CC(=O)Nc1ccccc1 | 62* | -5 | -17 | 38* | -4
O=c1[nH]c2ccccc2c(O)c1-c1nc(-c2ccc(F)cc2)no1 | 0 | -2 | -1 | 5 | 1
CCOC(=O)c1noc2ncnc(Nc3ccc(N4CCC(C)CC4)cc3)c12 | 1 | -3 | 2 | 50* | -2
CCC(=O)Nc1nc2cc(NC(=O)Nc3cccc(C)c3)ccc2s1 | 23 | 16 | 13 | 29 | 38*
O=C(Cc1ccc(Cl)cc1)Nc1ccc2nn(-c3ccc(F)cc3)nc2c1 | 20 | . | 45* | 3 | .
Cc1ccc(S(=O)(=O)[C@H]2CS(=O)(=O)C[C@@H]2NCc2ccccc2C)cc1 | 1 | 10 | 6 | 16 | 28
CC(C)NS(=O)(=O)c1cccc2c(NC(=O)C(Cc3ccccc3)NC(=O)c3ccccc3)cccc12 (centres undefined) | 5 | 1 | 6 | 24 | 79*
Cc1c(CNCCc2c[nH]c3ccccc23)c(C(=O)O)c(C)n1Cc1c(F)cccc1Cl | -3 | -9 | -13 | -42 | -3
Cc1c(C)c(C)c2[nH]c(-c3ccc4c(c3)OCO4)nc2c1C | -1 | 2 | 47* | 10 | 49*
O=C(CC(c1cccc(F)c1)n1cccc1)Nc1ccc2c(c1)OCCO2 (centres undefined) | 11 | 1 | 2 | -37 | 1
O=C(c1cc(-c2ccn(CC3CC3)n2)n2ccccc12)N1CCCCC1 | -9 | -65 | -45 | -12 | -237
COc1ccc(CCNC(=O)C23CC4CC(CC(C4)C2)C3)cc1OC | 3 | -2 | 1 | 9 | 9
COCCNC(=O)C(C)N1c2cccc3cccc(c23)S1(=O)=O (centres undefined) | 0 | -12 | -5 | -11 | -13
O=C(Cc1ccc(F)cc1)N1CCCC(n2c(=O)[nH]c3cncnc32)C1 (centres undefined) | -3 | -18 | -10 | -11 | -44
SMILES | USP10 block | USP28 block | USP17 block | USP8 inh | USP30 block
O=C(CCC(=O)N1CCC(C(=O)N2CCCCC2)CC1)Nc1ccc(Oc2ccccc2)cc1 | -4 | 6 | 7 | 3 | 11
COc1cccc(C(=O)COC(=O)c2cc(=O)[nH]c3ccccc23)c1 | -1 | 0 | 37* | 2 | -26
CC1(C)C(O)CCC2(C)C1CCC1(C)C2C(=O)C=C2[C@@H]3C[C@@](C)(C(=O)O)CCC3(C)CC[C@]21C (some centres undefined) | 30 | 29 | 46* | 3 | 49*
O=C(Cc1ccc(Cl)cc1)NCc1cnc(C2CCCCO2)nc1 (centres undefined) | 0 | 4 | 0 | 3 | 11
CCN1CCCC12Cc1ccccc1CN(C(=O)C1CCCC1)C2 (centres undefined) | 0 | -230 | -161 | -294 | i
COc1cccc(NC(=O)Cn2cnc3c(cnn3C(C)(C)C)c2=O)c1 | -3 | 30* | -7 | -6 | -19
Cc1cc(C(=O)CSc2nc3ccccc3[nH]2)c(C)n1C1CC1 | -3 | . | -10 | -25 | .
COc1ccc(CNC(=O)Cn2cnc3c(c(C)c(C)n3-c3ccccc3)c2=O)cc1 | 2 | 19 | 30 | 0 | 36*
N#Cc1cnn2ccc(-c3ccc4c(c3)CCC4)nc12 | -1 | . | 34* | -14 | .
CCc1ccc(NC(=O)Cn2c(N3CCOCC3)nc3cc(C)n(C)c3c2=O)cc1 | -5 | 8 | 40* | 14 | 33*
CC1(C)c2ccc3c(c2C(=O)C2OC21)C(O)OC3=O (centres undefined) | 0 | -3 | 0 | -8 | -11
COC(=O)c1ccc(C(=O)Nc2cc3ccccc3cc2NC(=O)c2ccc(C(=O)OC)cc2)cc1 | 13 | 2 | 68* | 16 | 41*
COc1ccc(CNC(=O)CN2C(=O)C(C)=C(c3ccc(C)cc3)S2(=O)=O)cc1 | 5 | 58* | 8 | 1 | -10
Cc1ccc(-n2nnc3c(=O)n(CC(=O)Nc4cc(C)on4)cnc32)cc1 | 20 | -5 | 32* | 14 | -6
O=C(c1ccoc1)N1CCC2(CC1)Nc1cccnc1NC2=NC1CCCC1 | -7 | -137 | -115 | -89 | i
CC1(C(=O)NC2CCCC2)Cn2c(nc3ccccc32)C(=O)N1CCc1ccccc1 (centres undefined) | 5 | 2 | 9 | 20 | 36*
CCN1CCN(c2ncnc3c2sc2nc(C(C)C)c4c(c23)CC(C)(C)OC4)CC1 | -4 | -11 | -19 | -6 | -44
O=C(c1cnc2[nH][nH]c(=O)c2c1)c1cc(Cl)cc(Cl)c1O | 87* | 55* | 89* | 94* | 46*
O=C(NCc1cccnc1)c1cnn2c(C(F)(F)F)cc(-c3ccc(F)cc3)nc12 | 0 | -1 | 36* | -1 | 56*
O=C(Cc1nnc(NC(=O)Nc2ccccc2Cl)s1)NCc1ccccc1 | -2 | -108 | -133 | -47 | i
O=C(c1ccco1)N1CCN(c2nc(C3CC3)nc3c2CCC3)CC1 | 2 | 1 | 0 | -6 | 8
O=C(Cn1c(C(F)(F)F)nc2cc3c(cc21)OCCO3)NCC1CCCO1 (centres undefined) | 4 | -8 | -8 | 2 | 6
COc1cc2c(=O)n(CCC(=O)NCC3CCCO3)c(=O)n(CC(=O)c3ccccc3)c2cc1OC (centres undefined) | -1 | 9 | 6 | 0 | 23
O=C(COC(=O)c1cccc([N+](=O)[O-])c1)Nc1cccc(Oc2ccccc2)c1 | 12 | 20 | 9 | 2 | 32*
Cc1nnc(-c2ccc3ccn(CC(=O)NCC4CCCO4)c3c2)o1 (centres undefined) | -2 | -6 | -7 | -9 | -27
